D1 agonist = Allosteric Agonists of the Human D1 Dopamine Receptor: qHTS; D(1A) dopamine receptor (Homo sapiens), P21728; HEK293 T-REx D1 cells, calcium flux, agonist mode; activation, % at 2 µM; 360,000 tested, 1% active; also: 0% is about no effect
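Tetracycline-induced HEK293 TREx D1 cells, force-coupled to calcium signalling, were dye-loaded with a no-wash calcium kit. Compound was pin-added after a 10 s baseline. Fluorescence was read kinetically at 1 cycle/s for 180 s, with calcium rises flagged as agonism.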
D1 antagonist = Antagonist of Human D 1 Dopamine Receptor: qHTS. D(1A) dopamine receptor (Homo sapiens), P21728. HEK293 TREx D1 cells, calcium flux, dopamine EC80; hits give low values. activity change, negative = inhibition, % at 10 µM. 360,000 tested, 3.2% active; in the data active = activity change below about -30%; also: % is scaled to controls: 0 for no effect and ±100 for the full control effect
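Allosteric or orthosteric antagonism assessed as attenuation of the calcium response to EC80 dopamine, added 180 s after compound, in induced HEK293 Trex D1 cells loaded with no-wash calcium dye.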
D1 potentiator = Potentiators of Human D1 Dopamine Receptor: qHTS; potentiation, % at 10 µM; HEK293 TREx D1 cells, calcium flux, dopamine EC20 potentiation; D(1A) dopamine receptor (Homo sapiens), P21728; AID 504651, 2011; 360,000 tested, 0.036% active; in the data active = potentiation above about 30%; also: 0% is about no effect
TRHR ag = qHTS for Small Molecule Agonists and Allosteric Enhancers of Human TRH Receptor: Primary Screen for Agonists; 360,000 tested, 0.18% active; Thyrotropin-releasing hormone receptor (Homo sapiens), P34981; TRHR cells, calcium flux fluo-8, FDSS agonist mode; activation, % at 2 µM; also: 0% is about no effect
Target sequence (P34981 whole entry, looked up): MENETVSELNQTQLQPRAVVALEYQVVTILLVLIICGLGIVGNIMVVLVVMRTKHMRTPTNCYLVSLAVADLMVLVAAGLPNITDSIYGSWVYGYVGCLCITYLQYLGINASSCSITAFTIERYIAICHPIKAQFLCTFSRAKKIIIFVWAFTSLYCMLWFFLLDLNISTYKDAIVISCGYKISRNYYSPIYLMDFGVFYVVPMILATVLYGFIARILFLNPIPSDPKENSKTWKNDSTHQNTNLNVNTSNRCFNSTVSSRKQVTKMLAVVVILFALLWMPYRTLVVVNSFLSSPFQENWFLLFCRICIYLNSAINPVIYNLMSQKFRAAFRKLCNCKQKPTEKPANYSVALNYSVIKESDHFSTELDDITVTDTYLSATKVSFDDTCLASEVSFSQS
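Read-out: compound-evoked intracellular calcium rise in TRHR cells, fluo-8 dye, kinetic FDSS fluorescence at 1 s/cycle following a 10-cycle baseline. Cells cultured overnight before dye loading (30 min–1.5 h, RT).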
USP1-UAF1 inh = Inhibitors of USP1/UAF1: Primary Screen; recombinant USP1/UAF1, Ub-Rhodamine cleavage fluorescence; Potency, µM (doses to about 57.1 µM), for the others: at the top dose activity change, negative = inhibition, usual class: inhibitors; Ubiquitin carboxyl-terminal hydrolase 1 (Homo sapiens), O94782; 390,000 tested, 0.23% active; active = well fitted inhibition curve with a large enough effect; inconclusive = small, poorly fitted or top-dose-only effect; inactive = no such curve, though single readings can be large or run the other way; also: potency is read from the fitted curve at half-maximal effect; % is scaled to controls: 0 for no effect and ±100 for the full control effect; nearly all actives have a fitted effect of over 60% in size
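USP1/UAF1 complex (1 nM) preincubated 15 min at room temperature with compound, then Ub-Rho substrate (150 nM final) added. Kinetic fluorescence at 480/540 nm over 6 reads at 60 s intervals; 50 mM HEPES pH 7.8, 0.5 mM EDTA, 0.1 mg/ml BSA, 1 mM TCEP, 0.01% Tween-20.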
TRHR enhancer = qHTS for Small Molecule Agonists and Allosteric Enhancers of Human TRH Receptor: Primary Screen for Enhancers | Thyrotropin-releasing hormone receptor (Homo sapiens), P34981 | TRHR cells, fluo-8 calcium fluorescence, EC20 TRH enhancement | enhancement, % at 2 µM | 360,000 tested, 0.66% active | AID 493056, 2011; in the data active = enhancement above about 30%; also: 0% is about no effect
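TRHR-expressing cells loaded with fluo-8 calcium dye were read kinetically (ex 480/em 530) during compound addition, then stimulated with an EC20 of TRH (10 nM final). Enhancement of the Gq-mediated intracellular calcium response was scored.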
Numbers without * were called inactive. In the library only some 4.4% were active in any assay of this set; here they are far more common. Rule as the data show it, unless noted: active = activation above about 30%; inactive = the rest.

Screening O=C(O)COc1ccccc1/C=N/NC(=O)Cc1csc(Nc2cccc(C(F)(F)F)c2)n1 returned D1 agonist 1, D1 antagonist -10, D1 potentiator -6, TRHR ag 1, USP1-UAF1 inh -26% and TRHR enhancer 36*.
`O=C(NCc1ccco1)C1CCN(C(=O)N2CCOc3ccccc32)CC1` gave D1 agonist 1, D1 antagonist 6, D1 potentiator 3, TRHR ag 0, USP1-UAF1 inh inconclusive and TRHR enhancer -2.
For Fc1ccc(CCN2CCN=C2Nc2ccccc2)cc1 the results were D1 agonist 35*, D1 antagonist -15, D1 potentiator -8, TRHR ag 8, USP1-UAF1 inh inconclusive and TRHR enhancer -1.
Cn1c(SCC(=O)NCCNC(=O)CSc2nnc(C(F)(F)F)n2C)nnc1C(F)(F)F was read as D1 agonist -1, D1 antagonist -32*, D1 potentiator -1, TRHR ag 0, USP1-UAF1 inh -14% and TRHR enhancer -23.
Screening CCc1cccc(NC(=O)c2coc(=O)c3ccccc23)c1 returned D1 agonist 1, D1 antagonist 6, D1 potentiator 0, TRHR ag 0, USP1-UAF1 inh -11% and TRHR enhancer -8.
`COC(=O)CCC(=O)NC1CC(C)(C)Cc2c1cnn2-c1ccc(F)cc1` (centres undefined) gave D1 agonist 0, D1 antagonist 10, D1 potentiator -4, TRHR ag 0, USP1-UAF1 inh -20% and TRHR enhancer 38*.
For Cc1ccc(Cl)cc1N1CCN(C(=S)NCc2ccco2)CC1 the results were D1 agonist 1, D1 potentiator -9, TRHR ag 0, USP1-UAF1 inh -9% and TRHR enhancer -7.
`Cc1oc(C)c2c(=O)ccc3c(c12)OC(N)=C(C#N)C3c1ccc(F)cc1` (centres undefined) gave D1 agonist 37*, D1 antagonist 25, D1 potentiator -8, TRHR ag 0, USP1-UAF1 inh -8% and TRHR enhancer -7.
For CC(C)N1CCc2c(sc(NC(=O)c3ccc(S(=O)(=O)N4CCc5ccccc54)cc3)c2C(N)=O)C1 the results were D1 agonist 32*, D1 antagonist 6, D1 potentiator -3, TRHR ag 24, USP1-UAF1 inh 2% and TRHR enhancer -2.
Screening Cc1ccc2c(=O)c(C(=O)c3ccc(F)cc3)cn(CC(=O)NCc3ccccc3)c2n1 returned D1 agonist 0, D1 antagonist -16, D1 potentiator 3, TRHR ag 0, USP1-UAF1 inh -5% and TRHR enhancer 7.
For Cc1[nH]c2ccccc2c1/C=N/NC(=O)Nc1ccccc1 the results were D1 agonist 3, D1 antagonist -9, D1 potentiator -8, TRHR ag 0, USP1-UAF1 inh -22% and TRHR enhancer 9.
For O=S(=O)(NCc1cccc(Br)c1)c1ccc(-c2cc(C(F)(F)F)on2)s1 the results were D1 agonist 21, D1 antagonist -11, D1 potentiator -2, TRHR ag 2, USP1-UAF1 inh -18% and TRHR enhancer 1.
Screening Cc1cc(NCc2ccccn2)nc2ccccc12 returned D1 agonist 0, D1 antagonist 2, D1 potentiator -8, TRHR ag 0, USP1-UAF1 inh 3% and TRHR enhancer -2.
Screening Clc1ccc(CCNC(c2nnc(-c3ccccc3)o2)c2ccccc2Cl)cc1 (centres undefined) returned D1 agonist 69*, D1 antagonist -10, D1 potentiator 7, TRHR ag -1, USP1-UAF1 inh -17% and TRHR enhancer 5.
For CCCOc1ccc2c(C)c(CC(=O)OC)c(=O)oc2c1 the results were D1 agonist -2, D1 antagonist 1, D1 potentiator -2, TRHR ag 0, USP1-UAF1 inh -20% and TRHR enhancer 5.

Assay outcomes deposited in PubChem BioAssay by National Center for Advancing Translational Sciences (NCATS).
